Screening results deposited in PubChem by National Center for Advancing Translational Sciences (NCATS).
RORg inh: blocks mouse ROR gamma transcriptional activity | 5.4% of 310,000 active | Drosophila S2 Gal4-RORgamma UAS-luciferase reporter, 20 h | AID 2551 | Potency, µM (doses to about 53.6 µM), for the others: top-dose activity change, negative = inhibition, most hits filed as inhibitors; also: % is scaled to controls: 0 for no effect and ±100 for the full control effect; nearly all actives have a fitted effect of over 60% in size
Target sequence (P51450 whole entry, looked up, the tested form may be a part): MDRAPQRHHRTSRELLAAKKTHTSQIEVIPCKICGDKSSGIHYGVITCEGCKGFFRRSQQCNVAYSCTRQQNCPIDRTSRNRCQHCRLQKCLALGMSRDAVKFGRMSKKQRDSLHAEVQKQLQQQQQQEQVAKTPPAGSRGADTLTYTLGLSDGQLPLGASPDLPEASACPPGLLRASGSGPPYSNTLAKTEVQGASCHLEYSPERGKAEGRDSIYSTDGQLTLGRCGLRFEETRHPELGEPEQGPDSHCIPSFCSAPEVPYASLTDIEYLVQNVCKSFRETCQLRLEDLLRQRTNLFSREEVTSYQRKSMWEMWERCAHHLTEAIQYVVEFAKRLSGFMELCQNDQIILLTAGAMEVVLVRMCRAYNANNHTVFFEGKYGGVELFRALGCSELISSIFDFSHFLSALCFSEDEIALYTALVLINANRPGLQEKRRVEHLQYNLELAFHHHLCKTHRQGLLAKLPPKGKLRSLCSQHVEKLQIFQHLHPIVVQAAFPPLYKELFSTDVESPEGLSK
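A Gal4/UAS one-hybrid system in insect cells: metallothionein-promoter Gal4–ROR gamma fusion plus Photinus luciferase reporter. Copper sulfate 700 uM final, 20 hr ambient incubation, luminescent detection after 10 min with reagent.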
HepG2 viability: HepG2 cytotoxicity, counter-screen for TGF-b inhibitors. 0.76% of 410,000 active. Potency, µM (top dose mostly 46.1 µM), for the others: at the highest dose activity change, negative = cytotoxicity, actives largely listed as cytotoxic. HepG2 CAGA-GFP viability, ATP luminescence, 18 h
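HepG2 CAGA-GFP cells (1000/well, DMEM with 1% FBS) received compound, then TGF-beta at 500 pg/mL final, and were incubated 18 hours at 37 degrees C. Viability was read by CellTiter-Glo luminescence. Media-only wells were set as complete cell-killing and DMSO as no toxicity.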
Gal4-VP16 FLuc: inhibits Gal4-VP16 luciferase reporter, ROR gamma counter-screen; Drosophila S2 Gal4-VP16 UAS-luciferase, luminescence, 20 h; Potency, µM (highest dose often 53.6 µM), without a hit: at the highest dose activity, negative = inhibition, hits mostly inhibitors; AID 2546; 3.5% of 310,000 active;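 also: Gal4-VP16 expression switched on by copper sulfate through the metallothionein promoter; % is scaled to controls: 0 for no effect and ±100 for the full control effect; nearly all actives have a fitted effect of over 50% in size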
TGFb inhibitor: blocks TGF-b signaling. Potency, µM (doses to about 46.1 µM), without a hit: at the top dose activity, negative = inhibition, actives largely listed as inhibitors. HepG2 CAGA-GFP TGF-b/SMAD3 reporter, GFP fluorescence, 18 h; TGF-beta stimulated, 500 pg/mL final. AID 588855. 1.2% of 410,000 active; also: % is scaled to controls: 0 for no effect and ±100 for the full control effect; nearly all actives have a fitted effect of over 65% in size
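Cell-based qHTS in HEPG2 carrying a CAGA-GFP Smad reporter; compounds added before 500 pg/mL final TGF-beta, 18 h incubation at 37 degrees C, GFP fluorescence quantified per cell by imaging cytometry.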
ATXN2 expr inh: inhibitors of ATXN2 expression; AID 1745845; 0.72% of 360,000 active; Potency, µM (series often up to 57 µM), without a hit: at the highest dose activity change, negative = inhibition, actives largely listed as inhibitors; HEK-293 ATXN2-luciferase reporter, luminescence, 24 h; also: % is scaled to controls: 0 for no effect and ±100 for the full control effect; nearly all actives have a fitted effect of over 55% in size
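qHTS (up to 57 uM final) was run with 24 h compound exposure of reporter cells at 37 °C. Each well was multiplexed: SteadyGlo luminescence measured ATXN2-luciferase expression after a fluorogenic Gly-Phe-AFC viability readout (25 uM final).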
ATXN viability: viability counter-screen for ATXN expression inhibitors; S2 cells (HEK-293 line with an ATXN2-luciferase reporter) viability, CellTiter-Fluor protease fluorescence, 24 h; Potency, µM (highest dose often 56.7 µM), actives largely listed as cytotoxic; 0.49% of 400,000 active; AID 651635; also: nearly all actives have a fitted effect of over 40% in size
Numbers without * were called inactive. Compounds with a hit are over-represented: about 6.3% of the library has one in this group of screens. Calls follow the shape of the dose curve; as a rule, active = well fitted curve in the direction sought with a large enough effect; inconclusive = small, poorly fitted or top-dose-only effect, or another doubt; inactive = no such curve, though single readings can be large; an effect the other way counts as inactive or inconclusive. Potency is read from the fitted curve at half-maximal effect.

`O=C(CNC(=O)c1ccccc1Cl)c1ccccc1` gave RORg inh 8.9µM*, HepG2 viability -4%, Gal4-VP16 FLuc -25%, TGFb inhibitor -3%, ATXN2 expr inh -7% and ATXN viability inactive.
NS(=O)(=O)c1ccc(NC(=S)NCc2ccccc2)cc1 was read as RORg inh 13%, HepG2 viability 3%, Gal4-VP16 FLuc 6%, TGFb inhibitor -21%, ATXN2 expr inh 7% and ATXN viability inactive.
For CSCC[C@H](NC(=O)[C@H](CC(C)C)N(C)C(=O)[C@@H]1CCCN1C(=O)[C@H](Cc1ccccc1)NC(=O)[C@H](Cc1ccccc1)NC(=O)CCC(C)N)C(=O)O (stereo partly drawn) the results were RORg inh -3% and Gal4-VP16 FLuc -8%.
O=C(/C=C/c1ccc(I)cc1)c1ccc(B(O)O)cc1 was read as RORg inh inconclusive and Gal4-VP16 FLuc 1%.
Screening O=C(Nc1ccc(F)cc1)c1nc(SCc2ccccc2F)ncc1Cl returned HepG2 viability -19% and TGFb inhibitor inconclusive.
Screening O=C(CSc1nccc(=O)[nH]1)Nc1cc(C(F)(F)F)ccc1N1CCOCC1 returned RORg inh 14%, HepG2 viability -1%, Gal4-VP16 FLuc 9%, TGFb inhibitor -14%, ATXN2 expr inh 7% and ATXN viability inactive.
Cc1c(C#N)c(NC(=O)CCl)n(Cc2ccccc2)c1C was read as RORg inh inconclusive, HepG2 viability -50%, Gal4-VP16 FLuc inconclusive, TGFb inhibitor inconclusive, ATXN2 expr inh 11µM* and ATXN viability 8.4µM*.
Screening CSc1ccccc1NC(=O)C1CC(c2ccccc2O)=NO1 (stereo not drawn) returned RORg inh inconclusive, HepG2 viability 0%, Gal4-VP16 FLuc inconclusive, TGFb inhibitor -6%, ATXN2 expr inh 18% and ATXN viability inactive.
`O=C(Cc1cccc(NC(=O)C2CCCN(C(=O)CCc3ccccc3)C2)c1)Nc1cccc(C(=O)N2CCCCC2)c1` (stereo not drawn) gave HepG2 viability -24%, TGFb inhibitor -28%, ATXN2 expr inh -23% and ATXN viability inconclusive.
`C=CCNC(=S)Nc1sc2c(c1C(=O)OCC)CC(C(C)C)OC2` (stereo not drawn) gave RORg inh 5µM*, HepG2 viability -28%, Gal4-VP16 FLuc 4.5µM*, TGFb inhibitor 0%, ATXN2 expr inh -16% and ATXN viability inactive.
For Cc1ccc(-n2nc(C)cc2Nc2ncc(Cl)cc2Cl)cc1 the results were RORg inh -35%, HepG2 viability -3%, Gal4-VP16 FLuc inconclusive, TGFb inhibitor 4%, ATXN2 expr inh 8% and ATXN viability inactive.
Screening CCC(C)(C)n1nnnc1C(c1cccs1)N1CCc2ccccc21 (stereo not drawn) returned RORg inh inconclusive, HepG2 viability -31%, Gal4-VP16 FLuc 11µM*, TGFb inhibitor 13µM*, ATXN2 expr inh inconclusive and ATXN viability inactive.
`Cc1ccc2cc3cc(C(=O)NC4CCCCC4)oc3nc2c1` gave RORg inh 0.56µM*, HepG2 viability -1%, Gal4-VP16 FLuc inconclusive, TGFb inhibitor 23% and ATXN viability inactive.
For Cn1c(CCNC(=O)C2CC23CCN(C(=O)C2=CCCC2)CC3)nc2ccccc21 (stereo not drawn) the results were ATXN viability inactive.
CCC(=O)N1CCN(c2ccc(NC(=S)NC(=O)COc3ccccc3)cc2)CC1 was read as RORg inh inconclusive, HepG2 viability -6%, Gal4-VP16 FLuc 13µM*, TGFb inhibitor -6% and ATXN viability inactive.
Screening COc1cc(/C=C2\SC(=S)N(c3cccnc3)C2=O)ccc1O returned RORg inh 5%, HepG2 viability -1%, Gal4-VP16 FLuc -5%, TGFb inhibitor 4% and ATXN viability inactive.
O=S(=O)(c1cccc(C(F)(F)F)c1)N1CCN(c2nc(-c3cccs3)nc3cc(Cl)ccc23)CC1 was read as HepG2 viability -48% and TGFb inhibitor -6%.
COc1ccc(/C=C\C(=O)Oc2cccc(/C=N/NC(=O)Cc3ccc(OC)c(OC)c3)c2)cc1 was read as RORg inh -28%, HepG2 viability 4%, Gal4-VP16 FLuc 13µM*, TGFb inhibitor inconclusive, ATXN2 expr inh 50% and ATXN viability inactive.
`CCCOc1cccc(C2C(C(=O)c3ccc(C)o3)=C(O)C(=O)N2c2nc(C)c(C(C)=O)s2)c1` (stereo not drawn) gave RORg inh 14µM*, HepG2 viability -2%, Gal4-VP16 FLuc -2%, TGFb inhibitor 14%, ATXN2 expr inh -2% and ATXN viability inactive.
Screening COc1ccc2nc(Nc3sc4c(c3C(N)=O)CCCC4)sc2c1 returned RORg inh 1.4µM*, HepG2 viability -53%, Gal4-VP16 FLuc 3.5µM*, TGFb inhibitor inconclusive, ATXN2 expr inh 54% and ATXN viability inactive.
O=C(O)c1ccc(Nc2nc3c(s2)CCCC3)cc1 was read as RORg inh 1.3µM*, HepG2 viability -3%, Gal4-VP16 FLuc 3.5µM*, TGFb inhibitor 4%, ATXN2 expr inh inconclusive and ATXN viability inactive.
Screening O=C(CSc1nc2ccccc2n1Cc1ccc(F)cc1)N1CCN(c2ccc(F)cc2)CC1 returned HepG2 viability 7%, TGFb inhibitor 1%, ATXN2 expr inh 2% and ATXN viability inactive.
For COc1ccc2c(c1)CCc1cnc(-n3ncc(C(=O)N(C)CCc4ccccn4)c3C)nc1-2 the results were ATXN viability inactive.
`COc1ccc(C2/C=C\CN(C(=O)CC(C)(C)C)C(C)C(=O)N2Cc2ccc(F)cc2)cc1` (stereo not drawn) gave RORg inh inconclusive, HepG2 viability -18%, Gal4-VP16 FLuc -3% and TGFb inhibitor -2%.
`Cc1ccc(N(C)S(=O)(=O)c2cc(-c3cnc(C4CC4)o3)ccc2C)cc1` gave RORg inh 21%, HepG2 viability -9%, Gal4-VP16 FLuc inconclusive, TGFb inhibitor -2%, ATXN2 expr inh inconclusive and ATXN viability inactive.
Screening C/C(Cn1cnc([N+](=O)[O-])n1)=N\NC(=O)c1ccccc1O returned RORg inh 13µM*, HepG2 viability 2%, Gal4-VP16 FLuc inconclusive, TGFb inhibitor 0%, ATXN2 expr inh -9% and ATXN viability inactive.
For COC(=O)C(Cc1c[nH]c2ccccc12)NC(=O)c1ccccc1Br (stereo not drawn) the results were RORg inh -3%, HepG2 viability 2%, Gal4-VP16 FLuc 3%, TGFb inhibitor inconclusive, ATXN2 expr inh 3% and ATXN viability inactive.
For CN(C)c1nc(N)nc(CSc2ncc(Cl)cc2Cl)n1 the results were RORg inh 13µM*, HepG2 viability -49%, Gal4-VP16 FLuc -29%, TGFb inhibitor 1%, ATXN2 expr inh 12% and ATXN viability inactive.
